Assay results published in PubChem BioAssay (NCATS).
Results filed as inconclusive are left out. Calls of active or inactive are those of the source. Unless noted, calls follow the shape of the dose curve; as a rule, active = well fitted curve in the direction sought with a large enough effect; inconclusive = small, poorly fitted or top-dose-only effect, or another doubt; inactive = no such curve, though single readings can be large; an effect the other way counts as inactive or inconclusive.

Assays:
[1] = qHTS profiling of the MIPE4 collection as inhibitors of Plasmodium falciparum (3D7) proliferation (AID 743344; call rule not given here;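 also: scaled between DMSO vehicle wells and 0.29 µM artemisinin as full inhibition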); conditions: P. falciparum 3D7 in erythrocytes, SYBR Green DNA fluorescence, 72 h; at 28.5 µM unless noted
Outline: (§1)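 Parasite DNA was quantified by SYBR Green I fluorescence (ex 485, em 535 nm) after overnight lysis in saponin/Triton buffer at room temperature. Cultures at 0.3% parasitemia and 2.5% hematocrit were first exposed to compound for 72 h at 37 C; signals were normalised to artemisinin (0.29 uM) and vehicle wells.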

[2] = qHTS profiling of the MIPE4 collection as inhibitors of Plasmodium falciparum (DD2) proliferation (AID 743345; call rule not given here); conditions: P. falciparum Dd2 in erythrocytes, SYBR Green DNA, 72 h; at 28.5 µM unless noted
Outline: as §1

[3] = qHTS profiling of the MIPE4 collection as inhibitors of Plasmodium falciparum (DD2) proliferation (Rep 2) (AID 743346; call rule not given here); conditions: P. falciparum Dd2 in erythrocytes, SYBR Green DNA, 72 h; at 28.5 µM unless noted
Outline: as §1

[4] = qHTS profiling of the MIPE4 collection as inhibitors of Plasmodium falciparum (HB3) proliferation (AID 743347; call rule not given here;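 also: plate controls were DMSO vehicle wells for no effect and artemisinin wells for full effect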); conditions: P. falciparum HB3 in erythrocytes, SYBR Green DNA, 72 h; at 28.5 µM unless noted
Outline: as §1

[5] = High-throughput drug toxicity screening in the BPDCN cell line Gen2.2 (AID 1224824; call rule not given here;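 also: cells exposed to compounds for 48 h before reading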); conditions: Gen2.2 BPDCN cells; at 45.8 µM (top of the series) unless noted
Outline: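 CellTiter-Glo luminescence read after 48 h compound exposure at 37 C defines viability; percent activity set with DMSO as 100% and bortezomib (9.2 uM final) as 0%. 500 exponentially growing cells per well, RPMI plus 10% FBS.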

[6] = qHTS assay for measurement of the activity of small molecule inhibitors on Zika virus induced Caspase-3 activity in human iPSC derived neural progenitor cells (hNPCs) (AID 1224857); also: % of control where 0% means no effect; nearly all actives have a fitted effect of over 65% in size
Outline: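 Caspase-3/7 induction by a 6-hour ZIKV infection was quantified with a luminescent Caspase-Glo 3/7 reagent incubated 30 minutes at room temperature. Compounds were preincubated with hNPCs for 1 hour; inhibition was calculated against uninfected and infected control wells.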

[7] = qHTS assay for measurement of the activity of small molecule inhibitors on Zika virus induced Caspase-3 activity in human astrocytoma cells (AID 1224859);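 also: plate controls were ZIKV-infected untreated cells for no effect and uninfected cells for full effect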
Outline: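 In SNB-19 cells plated at 250 cells/well and grown 16-20 h, compounds were applied 1 h before ZIKV (2 FFU/cell). Six hours later caspase-3/7 luminescence was recorded.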

[8] = qHTS Screen of the MIPE 4.0 Collection Against Ewings Sarcoma (TC71) (AID 1259253); also: nearly all actives have a fitted effect of over 40% in size; also: potency is read from the fitted curve at half-maximal effect
Outline: (§2)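 Cells plated in serum-containing RPMI (5% FBS) and treated with compound dilutions for 48 h. Readout luminescent viability; normalization relied on vehicle (no inhibition) and media-only columns (full inhibition).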

[9] = qHTS Screen of the MIPE 4.0 Collection Against Ewings Sarcoma (EW8) (AID 1259255); also: nearly all actives have a fitted effect of over 35% in size; also: potency is read from the fitted curve at half-maximal effect;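 as to viability: 100% = DMSO-treated cells and 0% = medium-only wells without cells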
Outline: as §2

[10] = qHTS Screen of the MIPE 4.0 Collection Against Ewings Sarcoma (RDES) (AID 1259252); also: nearly all actives have a fitted effect of over 35% in size; also: potency is read from the fitted curve at half-maximal effect
Outline: as §2

[11] = qHTS assay to identify small molecule inhibitors of chordoma cells - UCH-2 (AID 1259356); also: % is scaled to controls: 0 for no effect and ±100 for the full control effect
[12] = qHTS Screen of the MIPE 4.0 Collection Against Ewings Sarcoma (TC32) (AID 1259256); also: nearly all actives have a fitted effect of over 45% in size; also: potency is read from the fitted curve at half-maximal effect
Outline: as §2

[13] = qHTS profiling for inhibitors of Plasmodium falciparum (HB3) proliferation (AID 743324); conditions: Plasmodium falciparum HB3 blood-stage proliferation; at 28.7 µM (top of the series) unless noted;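 also: 100% = DMSO vehicle wells and 0% = artemisinin-treated control wells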
Outline: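 SYBR Green fluorescence (485 ex/535 em) of lysed cultures, incubated overnight at room temperature in the dark, quantifies parasite DNA. Infected erythrocytes at 0.3% parasitemia and 2.5% hematocrit were exposed 72 h; values normalized to DMSO and 0.29 uM artemisinin controls.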

[14] = Identifying Small Molecule Inhibitors of Pancreatic Cancer Stem Cells (A2780, Spheroid) (AID 1259357); conditions: Potency: A2780 spheroid viability;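 also: spheroids pre-formed over 14 days in stem cell medium on hydrogel; compound exposure lasted 48 h before the ATP luminescence read; 100% = DMSO treated cells and 0% = wells without cells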
Outline: (§3)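 Spheroids grown 14 days in stem cell media on hydrogel-coated nonadherent plates; 2D lines seeded directly. Compounds added after 4 h attachment, 48 h at 37C, 5% CO2; CellTiter-Glo luminescence normalized to DMSO (no inhibition) and no-cell wells (full inhibition).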

[15] = Identifying Small Molecule Inhibitors of Pancreatic Cancer Stem Cells (SN12C, Adherent) (AID 1259358);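 also: cell survival measured after 48 h of compound exposure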
Outline: (§4)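 Pre-formed 14-day tumor spheroids or adherent cells dosed and incubated 48 h, 37C, 5% CO2. Viability assessed by CellTiter-Glo.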

[16] = Identifying Small Molecule Inhibitors of Pancreatic Cancer Stem Cells (SN12C, Spheroid) (AID 1259360); conditions: Potency: SN12C spheroid viability;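 also: 100% = DMSO-treated cells and 0% = wells without cells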
Outline: as §3

[17] = Identifying Small Molecule Inhibitors of Pancreatic Cancer Stem Cells (A278, Adherent) (AID 1259361);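 also: 100% = DMSO-treated cells and 0% = cell-free media-only wells; nearly all actives have a fitted effect of over 35% in size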
Outline: as §4

Compound: CCC(=C(CC)c1ccc(O)cc1)c1ccc(O)cc1
- parasite growth, % of DMSO control [1]: 57.2%
- parasite growth remaining, % of DMSO control (lower = more inhibition) [2]: 96.4%
- parasite growth, % of control (lower = inhibition) [3]: 84.8%
- growth, % of control [4]: 90.8%
- cell viability, % of control (lower = more cytotoxic) [5]: 111%
- Potency [6]: inactive
- Potency [7]: inactive
- Potency [8]: 26.4 µM (active)
- Potency [9]: 26.4 µM (active)

Compound: NCC1CCC(C(=O)O)CC1 (configuration not stated)
- parasite growth, % of DMSO control [1]: 428%
- parasite growth remaining, % of DMSO control (lower = more inhibition) [2]: 105%
- growth, % of control [4]: 159%
- cell viability, % of control (lower = more cytotoxic) [5]: 110%
- Potency [6]: inactive
- Potency [7]: inactive
- Potency [10]: inactive
- Potency [9]: inactive
- outcome [11]: inactive

Compound: Cc1ccc(NC(=O)c2cccc(N(C)C)c2)cc1NC(=O)c1ccc(O)cc1
- parasite growth, % of DMSO control [1]: 35.6%
- parasite growth remaining, % of DMSO control (lower = more inhibition) [2]: 87.3%
- parasite growth, % of control (lower = inhibition) [3]: 55.2%
- cell viability, % of control (lower = more cytotoxic) [5]: 81.9%
- Potency [6]: inactive
- Potency [7]: inactive
- Potency [10]: 0.118 µM (active)
- Potency [12]: 1.05 µM (active)

Compound: CC(C)CNc1ccnc(NCc2csc(-c3ccccc3)n2)n1
- remaining proliferation (% of control), lower = more inhibition [13]: -0.95%
- parasite growth, % of DMSO control [1]: 7.23%
- parasite growth remaining, % of DMSO control (lower = more inhibition) [2]: 31.7%
- parasite growth, % of control (lower = inhibition) [3]: 25%
- growth, % of control [4]: 10.6%
- cell viability, % of control (lower = more cytotoxic) [5]: 74.3%
- Potency [6]: inactive
- Potency [7]: inactive
- Potency [8]: 9.35 µM (active)
- Potency [9]: 18.7 µM (active)
- Potency [12]: 14.8 µM (active)

Compound: COc1cc(CNC(=O)CCCCC=CC(C)C)ccc1O
- cell viability, % of control (lower = more cytotoxic) [5]: 145%
- Potency [6]: inactive
- Potency [7]: inactive
- Potency [8]: 16.6 µM (active)
- Potency [9]: 6.62 µM (active)

Compound: O=S(=O)(O)c1ccc2cc(N=Nc3cc(S(=O)(=O)O)c4cccnc4c3O)ccc2c1
- parasite growth, % of DMSO control [1]: 84.5%
- parasite growth remaining, % of DMSO control (lower = more inhibition) [2]: 87.9%
- parasite growth, % of control (lower = inhibition) [3]: 77.8%
- growth, % of control [4]: 47.7%
- cell viability, % of control (lower = more cytotoxic) [5]: 63.9%
- Potency [6]: inactive
- Potency [7]: inactive
- Potency [10]: 18.7 µM (active)
- Potency [8]: 14.8 µM (active)
- Potency [12]: 16.6 µM (active)

Compound: Nc1[nH]nc2nnc(-c3c(-c4ccccc4)nn4ccccc34)cc12
- parasite growth, % of DMSO control [1]: 25%
- parasite growth remaining, % of DMSO control (lower = more inhibition) [2]: 97%
- parasite growth, % of control (lower = inhibition) [3]: 46.8%
- growth, % of control [4]: 26%
- cell viability, % of control (lower = more cytotoxic) [5]: 5.31%
- Potency [6]: inactive
- Potency [7]: inactive
- Potency [10]: 5.9 µM (active)
- Potency [8]: 8.33 µM (active)
- Potency [12]: 11.8 µM (active)

Compound: COc1ccc(CCC(=O)Nc2nc3ccc(Cl)cc3s2)cc1OC
- parasite growth, % of DMSO control [1]: 22.3%
- growth, % of control [4]: 28.3%
- cell viability, % of control (lower = more cytotoxic) [5]: 135%
- Potency [6]: inactive
- Potency [7]: inactive
- Potency [10]: 20.9 µM (active)
- Potency [8]: 18.7 µM (active)
- Potency [12]: 13.2 µM (active)

Compound: CCCCCCCCCCCCCCCC(=O)O[C@H]1[C@@H](O)[C@@H](O)[C@@H]([C@H](NC(=O)[C@@H]2C[C@@H](CCC)CN2C)[C@H](C)Cl)O[C@@H]1SC
- parasite growth, % of DMSO control [1]: 31.4%
- parasite growth remaining, % of DMSO control (lower = more inhibition) [2]: 11%
- parasite growth, % of control (lower = inhibition) [3]: 20.4%
- cell viability, % of control (lower = more cytotoxic) [5]: 218%
- Potency [6]: inactive
- Potency [7]: inactive
- Potency [10]: inactive
- Potency [8]: 13.2 µM (active)

Compound: CC(C)(O)CC(=O)NCCn1ccc2ncnc(Nc3ccc(Oc4cccc(C(F)(F)F)c4)c(Cl)c3)c21
- parasite growth, % of DMSO control [1]: 11.6%
- parasite growth remaining, % of DMSO control (lower = more inhibition) [2]: 18.3%
- parasite growth, % of control (lower = inhibition) [3]: 23%
- growth, % of control [4]: 9.01%
- cell viability, % of control (lower = more cytotoxic) [5]: 75.3%
- Potency [6]: inactive
- Potency [7]: inactive
- Potency [10]: 0.935 µM (active)
- Potency [12]: 26.4 µM (active)

Compound: CCCCOCCOc1nc(-c2ccc(C(=O)O)c(F)c2)sc1C
- remaining proliferation (% of control), lower = more inhibition [13]: 57%
- parasite growth, % of DMSO control [1]: 81.5%
- parasite growth remaining, % of DMSO control (lower = more inhibition) [2]: 98.4%
- parasite growth, % of control (lower = inhibition) [3]: 80.5%
- cell viability, % of control (lower = more cytotoxic) [5]: 594%
- Potency [6]: inactive
- Potency [7]: inactive
- Potency [10]: 20.9 µM (active)
- Potency [14]: inactive
- Potency [15]: inactive
- Potency [16]: inactive
- IC50 (viability decrease) [17]: inactive

Compound: CCC(=O)OCC(=O)[C@@]1(OC(=O)CC)[C@@H](C)C[C@@H]2[C@H]3CCC4=CC(=O)C=C[C@]4(C)[C@@]3(F)[C@@H](O)C[C@@]21C
- parasite growth, % of DMSO control [1]: 12%
- parasite growth remaining, % of DMSO control (lower = more inhibition) [2]: 64.4%
- parasite growth, % of control (lower = inhibition) [3]: 39.1%
- growth, % of control [4]: 48.2%
- cell viability, % of control (lower = more cytotoxic) [5]: 17.4%
- Potency [6]: inactive
- Potency [7]: inactive
- Potency [10]: inactive
- Potency [12]: inactive

Compound: CC(C)=CCCC(C)=CCCC(C)=CCCC(C)=CCCC(C)=CCCC(C)=CCCC(C)=CCCC(C)=CCCC(C)=CCO
- parasite growth, % of DMSO control [1]: 95.7%
- parasite growth remaining, % of DMSO control (lower = more inhibition) [2]: 17.5%
- parasite growth, % of control (lower = inhibition) [3]: 99.4%
- growth, % of control [4]: 100%
- cell viability, % of control (lower = more cytotoxic) [5]: 132%
- Potency [6]: inactive
- Potency [7]: inactive
- Potency [8]: inactive
- Potency [9]: inactive

Compound: CCCCC(C)(C)[C@H](O)C=C[C@H]1[C@H](O)CC(=O)[C@H]1CC=CCCCC(=O)O
- parasite growth, % of DMSO control [1]: 76.7%
- parasite growth remaining, % of DMSO control (lower = more inhibition) [2]: 135%
- parasite growth, % of control (lower = inhibition) [3]: 39.2%
- growth, % of control [4]: 75.8%
- cell viability, % of control (lower = more cytotoxic) [5]: 29.2%
- Potency [6]: inactive
- Potency [7]: inactive
- Potency [10]: inactive
- Potency [8]: 18.7 µM (active)
- Potency [12]: 23.5 µM (active)

Compound: CCC(=C(c1ccc(O)cc1)c1ccc(OCCNC)cc1)c1ccccc1
- parasite growth, % of DMSO control [1]: 5.26%
- parasite growth remaining, % of DMSO control (lower = more inhibition) [2]: 15.1%
- parasite growth, % of control (lower = inhibition) [3]: 13.1%
- growth, % of control [4]: 3.87%
- cell viability, % of control (lower = more cytotoxic) [5]: 16.9%
- Potency [6]: inactive
- Potency [7]: inactive
- Potency [8]: 20.9 µM (active)
- Potency [9]: 26.4 µM (active)
- Potency [12]: 23.5 µM (active)
